Hits are enriched below; roughly 3.5% of the tested compounds scored in any of these assays.
Myeloid diff 2 – promotes myeloid progenitor differentiation; ER-HoxA9 myeloid progenitors, lysozyme-GFP differentiation, flow cytometry; calls only at 10 µM; actives 1% (n = 360,000); AID 624256;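 active = normalized GFP-positive differentiation at or above the plate's own cutoff, the solvent-only control mean plus 3 SD; inconclusive = no clear call, values can overlap the other calls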;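 note: cells exposed to compound for four days before flow analysis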
CHRM1 PAM – human CHRM1 positive allosteric modulation; P11229; CHO-K1 hM1, Fluo-8 calcium fluorescence, ACh EC20; 0% = ACh EC20, 100% = maximal ACh; activation, % at 3 µM; actives 0.088% (n = 360,000); in the data active = activation above about 19%, passing the limit was not always enough
Target sequence (P11229 whole entry, looked up): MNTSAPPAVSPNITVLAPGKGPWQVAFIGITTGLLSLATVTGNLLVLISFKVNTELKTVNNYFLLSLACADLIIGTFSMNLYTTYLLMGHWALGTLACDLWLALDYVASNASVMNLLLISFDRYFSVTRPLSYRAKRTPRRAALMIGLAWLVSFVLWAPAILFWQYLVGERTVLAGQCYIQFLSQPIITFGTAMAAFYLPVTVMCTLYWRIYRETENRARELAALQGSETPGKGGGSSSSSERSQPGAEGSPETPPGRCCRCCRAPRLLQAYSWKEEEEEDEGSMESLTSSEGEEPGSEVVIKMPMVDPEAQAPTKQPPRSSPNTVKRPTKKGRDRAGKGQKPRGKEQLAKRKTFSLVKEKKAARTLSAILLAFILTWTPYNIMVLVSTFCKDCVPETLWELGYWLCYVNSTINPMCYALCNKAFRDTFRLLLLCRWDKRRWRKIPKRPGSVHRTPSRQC
ATG4B inh – blocks human ATG4B protease cleavage of LC3 substrate. ATG4B cleavage of LC3-PLA2, NBD-HPC fluorescence, 1 h. inhibition, % at 8.33 µM. actives 0.51% (n = 340,000). AID 504462; in the data active = inhibition above about 40%
SKN-1 block – inhibitors of C. elegans SKN-1; C. elegans VP596 Pgst-4::GFP/RFP ratio, acrylamide-induced, 24 h; inhibition, % at 21.8 µM; actives 0.49% (n = 360,000); AID 624304;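 active = interference check ratio from 0.5 to 1.5 plus GFP to RFP signal ratio inhibition reaching or exceeding a fixed threshold, cut at about 30% in these data, passing the limit was not always enough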
CHRM1 antagonist – human CHRM1 antagonism. inhibition, % at 3 µM. actives 1.3% (n = 360,000). CHO-K1 hM1, Fluo-8 calcium fluorescence, ACh EC80 antagonist. P11229. AID 588852;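 active = percent inhibition above its own plate's cutoff, namely the mean of that plate's compound wells plus 3 SD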;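 note: peak over basal fluorescence ratio during 140 s after agonist addition; 0% = ACh EC80 plus DMSO and 100% = DMSO alone without agonist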
M1 ag – activates human CHRM1 receptor; P11229; CHO-K1 hM1, Fluo-8 calcium fluorescence, agonist mode; 0% DMSO, 100% acetylcholine EC100; activation, % at 3 µM; actives 0.33% (n = 360,000);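 active = activation above the run's mean compound activation plus 3 SD, cut at about 16% in these data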;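 note: peak over basal fluorescence ratio within a 140 s kinetic read after compound addition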
ATG4B conf – confirmation of human ATG4B inhibitors; shares compounds with ATG4B inh; ATG4B protease fluorescent substrate cleavage assay; inhibition, % at 8.33 µM; actives 92% (n = 320); in the data active = inhibition above about 39%
PLA2 ctr – PLA2 (human) inhibition in ATG4B counter-screen | shares compounds with ATG4B inh | purified PLA2, NBD-C6-HPC fluorescence, 45 min | inhibition, % at 8.33 µM | actives 66% (n = 1,600) | AID 588402; in the data active = inhibition above about 50%
The depositor's hits bear a star; i = inactive; ? = inconclusive; . = not tested or not shown.

SMILES	Myeloid diff 2	CHRM1 PAM	ATG4B inh	SKN-1 block	CHRM1 antagonist	M1 ag	PLA2 ctr	others
O=C(CCn1c2c(c3ccccc31)CCCC2)NNC(=O)c1ccc(Cl)c([N+](=O)[O-])c1	i	-2	52*	1	-6	-3	61*
O=C(O)CCn1c(-c2ccccc2)cc2ccccc21	i	3	-1	13	7	-3	.
Cc1cccc(C)c1-n1nnnc1C(c1ccnc2ccccc12)N1CCN(C(=O)OCc2ccccc2)CC1 (centres undefined)	i	.	.	5	.	.	.
Fc1ccc(Nc2nc(N/N=C/c3ccco3)nc(N3CCCCC3)n2)cc1	i	-7	64*	13	-4	-14	78*
C#CCOCCOCCOCCNc1nc(N2CCN(C(=O)C([C@@H](C)O)n3cc([C@@H](N)CCCCN)nn3)CC2)nc(N2CCN(C(=O)[C@H](CCCCN)n3cc([C@@H](N)[C@H](C)CC)nn3)CC2)n1 (some centres undefined)	i	3	.	8	-10	-3	.
CN1CCc2nc3sc(C(=O)C45CC6CC(CC(C6)C4)C5)c(N)c3cc2C1	i	8	45*	-13	-12	-2	-4
Cc1ccc(C(=O)NCC(=O)OC2CCCCC2=O)cc1C (centres undefined)	i	4	1	-3	-3	0	.
CCCCCCCCOC(=O)c1c(CSC(=N)N)n(C)c2cc(Br)c(OC(C)=O)cc12	i	14	40*	13	-5	8	5	ATG4B conf=65*
CCOc1cccc(CNc2ccc(O)cc2)c1OCc1ccc(Cl)cc1	i	-4	11	16	7	-4	.
CC(O)CNc1nc2sc3c(c2c(=O)n1CCc1ccccc1)CCCCC3 (centres undefined)	i	3	41*	3	7	-5	55*
CCOC(=O)C1=C[C@@H](C(C)C)N(S(=O)(=O)c2ccc(C)cc2)[C@H]1c1ccc(C(C)C)cc1	i	-3	.	9	-1	1	.
Cc1ccccc1/C=N/Nc1ccnc2cc(Cl)ccc12	i	-10	48*	-2	4	-8	39	ATG4B conf=65*
Cc1cc2nc[nH]c(=O)n2n1	i	3	.	6	-16	0	.
CC(C(=O)Nc1ccc(C(=O)O)c(O)c1)N1C(=O)/C(=C\c2ccco2)SC1=S (centres undefined)	?	5	48*	18	-8	0	12	ATG4B conf=62*
c1cncc(-c2nc(NCCCN3CCOCC3)c3c4c(sc3n2)CCC4)c1	i	0	40*	5	13	-8	57*
CCOc1ccc(NS(=O)(=O)c2ccc(C(=O)N3CCN(c4ncccn4)CC3)cc2)cc1	i	-5	-4	-9	11	6	.
O=C1NN(c2ccc(F)c(Cl)c2)C(=O)/C1=C\c1cccc(OC(=O)c2cccs2)c1	i	2	60*	-6	-14	-1	57*
CC(=O)c1ccc(N2CCC(C(=O)O)CC2)cc1	i	6	-3	-6	-3	-4	.
Cc1cc(C)cc(N(CC(=O)Nc2ccccc2-c2ccccc2)S(=O)(=O)c2ccccc2)c1	i	5	57*	5	-4	-3	14
Cc1cccc(N(Cc2ccccc2)C(=O)CSC(C)C(=O)Nc2cc(C)on2)c1 (centres undefined)	i	0	-2	5	-4	-4	.
CCCCC1(C)NC(=O)N(CC(=O)Nc2cc(S(=O)(=O)N3CCOCC3)ccc2Cl)C1=O (centres undefined)	i	7	-7	8	-9	-3	.
CCc1nc(N2CCN(C(=O)c3ccccc3)CC2)c2c3c(sc2n1)CCCC3	i	-10	75*	23	17	-7	82*
O=C(O)Cn1cc(CN2CCOCC2)c2ccccc21	i	3	8	17	-4	-1	.
Oc1ccc(CCNc2ncnc3ccc(Cl)cc23)cc1	i	-22	-9	17	35	7	.
CCOC(=O)C1=CN(Cc2cccc(-c3ccc4c(c3)OCO4)c2)S(=O)(=O)N(C)C1C (centres undefined)	i	-3	10	7	4	-3	.
SMILES	Myeloid diff 2	CHRM1 PAM	ATG4B inh	SKN-1 block	CHRM1 antagonist	M1 ag	PLA2 ctr	others
O=C(NC(=S)NCCC1=CCCCC1)c1ccc(Br)o1	i	-3	40*	-1	-2	-13	36	ATG4B conf=62*
Cc1ccc(C(O)(CCN2CCCCC2)c2ccccc2)cc1 (centres undefined)	i	-27	5	2	101*	-9	.
O=C(C1CC1)N1CCN(c2ccc([N+](=O)[O-])cc2-n2cccc2)CC1	i	1	1	9	-11	-4	.
Clc1cccc(-c2nnc(SC/C=C/c3ccccc3)n2Cc2ccco2)c1	i	1	55*	5	-2	-4	56*
CN1OC[C@@H]2CN(C(=O)CCc3ccccc3)[C@H](c3ccccc3Br)C[C@@H]21	i	-7	.	15	22	-2	.
CCN1CCSc2ccc(C(=O)NCc3ccccc3C)cc21	i	6	44*	21	-10	-12	59*
O=C(NNC(=O)C1CCN(c2ncccn2)CC1)c1ccc(F)cc1	.	4	-7	10	-5	-5	.
O=C(CNC(=O)c1n[nH]c2ccccc12)Nc1ccc(F)c(F)c1F	i	-5	-5	-16	7	-1	.
CN(C)CCNc1nc2sc3c(c2c(=O)n1CCc1ccccc1)CCCCC3	i	-7	-4	8	23	6	.
Cc1ccc(CSc2ncnc3ccccc23)cc1	i	14	-5	12	-12	-7	.
Cc1ccc(C(=O)N2CCN(C/C=C/c3ccccc3)CC2)cc1S(=O)(=O)N1CCOCC1	i	-27	-45	5	73*	-7	.
COc1ccc(-c2cc(C3CCN(c4cc(Cl)nc(N)n4)CC3)[nH]n2)cc1	i	-1	-8	14	16	4	.
COc1ccccc1C(=O)Nn1c(C2CCC2)nc2ccccc2c1=O	i	-3	-3	7	0	-5	.

High-throughput results deposited in PubChem by several laboratories.
